Results taken from ChEMBL document CHEMBL2218924, “A broad activity screen in support of a chemogenomic map for kinase signalling research and drug discovery” (Biochem J, 2013).

What follows are compounds tested against T1, Serine/threonine-protein kinase BRSK1 (Homo sapiens) (UniProt Q8TDC3). Conditions: at 1 µM.
T1 sequence (whole entry): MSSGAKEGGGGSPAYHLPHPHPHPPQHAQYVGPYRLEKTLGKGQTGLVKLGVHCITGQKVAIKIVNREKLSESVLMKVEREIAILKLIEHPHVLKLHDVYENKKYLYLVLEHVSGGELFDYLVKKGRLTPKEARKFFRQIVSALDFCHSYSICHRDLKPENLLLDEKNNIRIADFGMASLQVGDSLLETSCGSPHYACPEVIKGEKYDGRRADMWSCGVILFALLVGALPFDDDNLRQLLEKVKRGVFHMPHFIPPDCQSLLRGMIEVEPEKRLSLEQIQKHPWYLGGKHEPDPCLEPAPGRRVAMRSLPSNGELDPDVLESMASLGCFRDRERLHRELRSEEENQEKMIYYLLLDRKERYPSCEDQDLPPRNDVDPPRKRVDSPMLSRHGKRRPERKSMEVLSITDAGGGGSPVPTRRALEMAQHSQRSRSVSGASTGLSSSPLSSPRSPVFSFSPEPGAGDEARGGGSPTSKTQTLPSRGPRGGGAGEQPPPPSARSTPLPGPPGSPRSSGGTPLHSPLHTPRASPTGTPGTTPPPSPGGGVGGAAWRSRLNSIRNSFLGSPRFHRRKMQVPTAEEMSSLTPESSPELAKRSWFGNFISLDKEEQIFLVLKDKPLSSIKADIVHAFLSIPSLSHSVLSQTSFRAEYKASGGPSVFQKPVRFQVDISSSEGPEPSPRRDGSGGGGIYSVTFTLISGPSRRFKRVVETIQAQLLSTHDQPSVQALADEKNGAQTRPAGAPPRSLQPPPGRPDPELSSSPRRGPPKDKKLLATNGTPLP
`c1ccc2c(-c3ccncc3)c[nH]c2c1` showed a residual activity of 52%. In the case of `CNc1cc2c(Nc3cccc(Br)c3)ncnc2cn1`, the residual activity was 34%. Compound `C[C@@H](N)[C@H]1CC[C@H](C(=O)Nc2ccncc2)CC1` has a residual activity of 106%. Compound `c1ccc(-c2n[nH]cc2-c2ccnc3ccccc23)nc1` has a residual activity of 104%. `O=C(O)c1ccc2c3c1cccc3c(=O)n1c3ccccc3nc21` was tested, and the residual activity was 84%. For `CCN(CC)C(=O)c1ccc(Nc2nc(OCC3CCCCC3)c3nc[nH]c3n2)cc1`, the residual activity was 62%. `CC(C)n1cnc2/c(=N/c3cccc(Cl)c3)nc(NCCO)[nH]c21` gave a residual activity of 89%. `CC(=O)O/N=C1\C(=C2\C(=O)Nc3cc(Br)ccc32)Nc2ccccc21` showed a residual activity of 48%. `CC(C)n1cnc2c(NCc3ccccc3)nc(NCCCO)nc21` gave a residual activity of 105%. Work on `CC(=O)c1ccc(N2CCOCC2)cc1O` yielded a residual activity of 93%. Compound `Cc1ccc(NC2=CC(=O)c3sc(C)nc3C2=O)cc1` has a residual activity of 101%. `Cc1cccc(-c2[nH]c(C(C)(C)C)nc2-c2ccc3c(c2)OCO3)n1` was tested, and the residual activity was 97%.
